# Measured values published in PubChem BioAssay AID431 (Sanford-Burnham Center for Chemical Genomics, 2006).
# Out of some 63,000 compounds screened, about 1,100 (1.7%) were called active.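 How the source made its calls: active means compounds whose percent cytotoxicity in the single-dose primary screen, scaled between solvent and toxic-drug controls, exceeds 50; inactive means the rest.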 For the sample, actives were picked, then their nearest neighbours and some compounds at random. Results with a measured potency or affinity are listed apart.
# Experiment: cytotoxicity in KRAS-transformed pancreatic duct cells, primary screen, cell-based, fluorescence, HTS (AID 431);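 further: 0% = DMSO solvent wells and 100% = doxorubicin-treated wells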
# Conditions: HPDE-C7K KRASV12 cells, Alamar Blue viability, 48 h; at 10 µM; active compounds read high
row,Structure (SMILES),cytotoxicity
1,O=C1CCCc2nc(N3CCN(c4ccccc4)CC3)ncc21,20.9% (inactive)
2,Cn1c(SCc2cc(=O)n3cc(Br)ccc3n2)nnc1C1COc2ccccc2O1 (stereo not given),-2.9% (inactive)
3,COc1ccc(-c2nsc3c(N4CCCC4)ncnc23)cc1,11.5% (inactive)
4,O=C(Cc1ccccc1)N(c1ccc(F)cc1)C1C=CS(=O)(=O)C1 (stereo not given),3.4% (inactive)
5,CCOc1ccc(Nc2cc(C)nc(-n3nc(C)cc3C)n2)cc1,40.7% (inactive)
6,CN1CCN(c2nc(Nc3cccc(C(F)(F)F)c3)nc(N3CCOCC3)n2)CC1,52.3% (active)
7,COC(=O)C1=C(C)N(c2ccc(F)c(Cl)c2)C(=O)C1,0.2% (inactive)
8,Cc1nnc(SCC(=O)Nc2nsc(-c3ccccc3)n2)s1,11.4% (inactive)
9,CCOc1ccccc1NC(=O)Cn1nnc(C(=O)NCc2ccco2)c1N,55.3% (active)
10,Cn1nnc2cc(C(=O)NC(C)(C)C)ccc21,3.4% (inactive)
11,O=C(CC(c1ccccc1)c1cc(Cl)ccc1O)N1CCOCC1 (stereo not given),10.5% (inactive)
12,CCCOc1cccc(C(=O)Nc2cccc(NC(=O)c3ccco3)c2)c1,7.4% (inactive)
13,Cc1oc(-c2cccc(Cl)c2)nc1CN1CCC(C(=O)N2CCN(c3ccccc3F)CC2)CC1,62% (active)
14,O=C(CCCCCn1c(SCc2ccncc2)nc2ccccc2c1=O)NCc1ccco1,9.3% (inactive)
15,C=CCc1cccc(/C=N/c2ncn[nH]2)c1O,18.3% (inactive)
16,Nc1ccc(CCS(N)(=O)=O)cc1,12.4% (inactive)
17,COn1cnnc1-c1ccccc1,-14.1% (inactive)
18,Cc1cc2ccccc2c(=O)[nH]1,3% (inactive)
19,CC(C)C(c1nnnn1C1CCCC1)N1CCc2ccccc21 (stereo not given),-8.4% (inactive)
20,Cc1cccc(S(=O)(=O)C(C#N)c2nc3ccccc3nc2N2CC(C)OC(C)C2)c1 (stereo not given),7.7% (inactive)
21,N#Cc1nc(COc2ccc(-c3ccccc3)cc2)oc1NCCCN1CCOCC1,50.8% (active)
22,Cc1cccc2sc(NC(=O)CNS(=O)(=O)c3ccc(Br)s3)nc12,-11.6% (inactive)
23,O=c1oc2ccccc2n1CCn1c2ccccc2c2nc3ccccc3nc21,14.9% (inactive)
24,O=C(c1ccc2ccccc2c1)N1CCN(c2ccccc2)CC1,-11.6% (inactive)
25,CCOC(=O)c1[nH]c(C)c(C(=O)N2CCOCC2)c1C,4.4% (inactive)

row,Structure (SMILES),cytotoxicity
1,CCn1c(N)c(C(=O)NCc2ccco2)sc1=S,-5.3% (inactive)
2,CC(C)CCn1c(NCCc2ccccc2)nc2c1c(=O)n(C)c(=O)n2C,0.9% (inactive)
3,O=C(c1ccccc1)c1coc2ccc(O)c(Cl)c12,-15% (inactive)
4,O=C(CCCn1c(=S)[nH]c2cc3c(cc2c1=O)OCO3)N1CCN(c2ncccn2)CC1,-12.6% (inactive)
5,Cc1cc(C)c(NC2=NCC(=O)N2C2CCCCC2)c(C)c1,-9.5% (inactive)
6,COc1ccc2c3c(cccc13)OCC2=O,18.6% (inactive)
7,CCOC(=O)c1sc(NC(=O)c2ccco2)nc1C,5.9% (inactive)
8,CCOc1ccc2nc(C(C)O)[nH]c2c1 (stereo not given),5.3% (inactive)
9,Cn1c(-c2cc(Br)ccc2O)n[nH]c1=S,0.6% (inactive)
10,COC(=O)C1=C(C)n2cnnc2NC1c1ccc(Cl)cc1 (stereo not given),6.1% (inactive)
11,CSCSC1=C(C#N)C(c2ccc(Cl)cc2)C(C(C)=O)=C(C)N1 (stereo not given),-8.2% (inactive)
12,CCN1CCCC1CN(Cc1cc2cc(C)cc(C)c2[nH]c1=O)C(=O)Nc1ccccc1OC (stereo not given),20.9% (inactive)
13,COc1ccc(NC(=O)Cn2nnc(-c3ccccc3NC(=O)c3cccs3)n2)cc1,9.5% (inactive)
14,C/C=C/c1ccc(Oc2nnnn2-c2ccc(C(N)=O)cc2)c(OC)c1,1% (inactive)
15,C=CCn1c(O)c(C2=c3ccccc3=NC2=O)sc1=Nc1ccc(O)cc1,117% (active)
16,CCOC(=O)N1CCN(C(=O)c2ccc3c(c2)N(CC)CCS3)CC1,1% (inactive)
17,Cc1nnc2n1N=CC=C(c1ccccc1)S2,62% (active)
18,COc1ccc(C(=O)Nc2nnc(-c3ccccc3)o2)cc1OC,-0.9% (inactive)
19,CCCCOc1ccc(OCCCC)c2c1NC1(N2)C(=O)N(C(C)=O)c2ccccc21,59.6% (active)
20,Cc1cc(C)c2[nH]c(=O)c(C(c3nnnn3Cc3ccc4c(c3)OCO4)N3CCC(C)CC3)cc2c1 (stereo not given),-17.3% (inactive)
21,CC(=O)Oc1ccc2cc(-c3nc4ccccc4n3C)c(=O)oc2c1,-1.4% (inactive)
22,O=S1(=O)CCC(NCC2CCCO2)C1 (stereo not given),6.3% (inactive)
23,CCOC(=O)c1[nH]c(C)c(C(=O)Nc2ccccc2F)c1C,37.9% (inactive)
24,O=C(O)CSC1CC(=O)N(c2cccc(Cl)c2)C1=O (stereo not given),-10.2% (inactive)
25,CCOC(=O)C1=C(C)NC(SCc2cc(=O)[nH][nH]2)=C(C#N)C1c1cccs1 (stereo not given),41.8% (inactive)

row,Structure (SMILES),cytotoxicity
1,CCOc1ccccc1N1CCN(c2nc(N)c(C#N)c(CC#N)c2C#N)CC1,-11.4% (inactive)
2,Cc1nc2sc(C(c3ccccc3)N3CCN(CCO)CC3)c(O)n2n1 (stereo not given),-1.5% (inactive)
3,Cc1ccc2nc(N3CCC(C(=O)O)CC3)nc(-c3ccccc3)c2c1,1% (inactive)
4,[O-][n+]1onc2c1CCc1nnc(-c3ccccc3)cc1-2,8.2% (inactive)
5,CCC(=O)Nc1ccc2c(c1)ncn2-c1ccccc1OC,-32.9% (inactive)
6,COc1cc(S(=O)(=O)N2CCC(N3CCCCC3)CC2)ccc1-n1cnnn1,12.7% (inactive)
7,COc1ccc(-c2nc(C#N)c(NCCCN3CCOCC3)o2)cc1,0.5% (inactive)
8,CC1=CC(C)(C)N2C(=O)C3(C(C#N)=C(N)Oc4cc(O)ccc43)c3cccc1c32 (stereo not given),74.3% (active)
9,N#C/C(=C(/O)COC(=O)c1ccc2c(c1)OCCO2)c1nc2ccccc2[nH]1,17.6% (inactive)
10,COc1ccc(CCNC(=O)CC2Nc3cc(C)c(C)cc3NC2=O)cc1OC (stereo not given),0% (inactive)
11,CCN(CC)c1ccc2cc(NC(=O)CCC(=O)O)c(=O)oc2c1,15.5% (inactive)
12,COc1ccc(NC(=O)c2cc3n(n2)C(C(F)(F)F)CC(c2ccc4c(c2)OCO4)N3)cc1OC (stereo not given),69.1% (active)
13,CCOC(=O)N1CCC(NC(=O)c2cc(C(=O)Nc3cccc(OC)c3)ccc2CO)CC1,1.1% (inactive)
14,CCCN(C#N)c1nc(NCC)nc(NC(C)C)n1,-9.4% (inactive)
15,O=C(Cn1cc2c(n1)CCCC2)Nc1ccccc1Cl,-7.1% (inactive)
16,Cc1ccc(CNS(=O)(=O)c2ccc3oc(C(=O)O)c(C)c3c2)cc1,1.5% (inactive)
17,N#C/C(C(N)=O)=c1/ccc2c(c1)N1C3=C(CCCC3)CC3CCCCC31N=2 (stereo not given),66.4% (active)
18,CCOC(=O)C1CCCN(Cc2cc(OC)c(O)c(OC)c2)C1 (stereo not given),-5.4% (inactive)
19,CCN(CC)S(=O)(=O)c1ccc(N2CCCC2)c(C(=O)OCC(=O)/C(C#N)=C(\C)N)c1,10.5% (inactive)
20,CCOC(=O)CCCSc1nc2sc(C)c(C)c2c(=O)[nH]1,9.4% (inactive)
21,Fc1ccccc1CSc1nc2ncccc2[nH]1,-2.9% (inactive)
22,O=C(CC1SCCNC1=O)Nc1cc(Cl)cc(Cl)c1 (stereo not given),-5.4% (inactive)
23,N=c1c2c(-c3ccccc3)c(-c3ccccc3)oc2ncn1CCN1CCOCC1,33.6% (inactive)
24,O=C(NC1CCCCC1)c1sc(=S)n2c1[nH]c(=O)c1ccccc12,77.2% (active)
25,O=C(CCCOc1ccc(Cl)cc1Cl)N1CCN(c2ccccn2)CC1,1.2% (inactive)

row,Structure (SMILES),cytotoxicity
1,O=C(Nc1ccccc1)c1ccc(S(=O)(=O)NCC2CCCO2)cc1 (stereo not given),-7.8% (inactive)
2,COC(=O)Nc1ccc(S(=O)(=O)N2CCN(C)CC2)cc1,10.6% (inactive)
3,O=C(c1ccco1)N1CCN(C(=O)N2c3ccccc3Sc3ccccc32)CC1,74.4% (active)
4,COCCSc1ccccc1C(=O)Nc1cc(C)on1,85.8% (active)
5,O=C(Nc1cccc(Cl)c1N1CCCC1)c1ccc(Br)o1,93% (active)
6,C=CCn1c(SCCN2CCOCC2)nc2c1c(=O)[nH]c(=O)n2C,-10.8% (inactive)
7,O=C(NCc1ccco1)c1ccc2c(c1)C(=O)c1ccccc1-2,5.3% (inactive)
8,CCNC(=O)C1CC(=O)N(Cc2ccc3c(c2)OCO3)C(=Nc2ccc(OCC)cc2)S1 (stereo not given),10% (inactive)
9,Cc1onc(-c2ccccc2)c1C(=O)Nc1cc(C(F)(F)F)ccc1N1CCOCC1,60.3% (active)
10,CCc1cccc(CC)c1N(COC)C(=O)Cn1c(CO)nc2ccccc21,-6.1% (inactive)
11,COC(=O)CSc1ncnc2c1sc1nc(-c3ccco3)c3c(c12)CC(C)(C)OC3,15.4% (inactive)
12,CCOC(=O)c1c(NC(=O)c2cccs2)sc(C)c1CC,2.4% (inactive)
13,COc1ccccc1-n1cnc2cc(NCc3ccco3)ccc21,66.4% (active)
14,COc1ccccc1Cn1c2nc3ccccc3nc2c2c(=O)n(CC(C)C)cnc21,5% (inactive)
15,CCOC(=O)CN1C(=O)C(O)(CC(=O)c2ccco2)c2ccccc21 (stereo not given),-77.9% (inactive)
16,Cc1[nH]c(-c2ccco2)nc1C(=O)O,1.6% (inactive)
17,CCc1[nH]c(C)c(C(C)=O)c1C,65.5% (active)
18,CCN(CCCNC(=O)CCCn1c(=O)[nH]c2ccccc2c1=O)c1cccc(C)c1,-2.5% (inactive)
19,O=C(c1cc(-c2ccccc2)nc2ccccc12)N1CCN(c2ccccn2)CC1,27.1% (inactive)
20,NS(=O)(=O)c1ccc(NC(=O)CSC2CCCCC2)cc1,-3.7% (inactive)
21,Cc1cc(C)nc(N2CCC(C(=O)NC3CCCCCC3)CC2)n1,-1.8% (inactive)
22,COc1ccc(CCNS(=O)(=O)c2ccc3c(c2)OCCO3)cc1OC,-28.8% (inactive)
23,CCN(CC)C(=O)Oc1ccc2c(=O)c(-c3ccccc3)coc2c1,-28% (inactive)
24,Oc1c(/C=N/c2ncn[nH]2)ccc2ccccc12,65.8% (active)
25,O=C(NCCc1ccccc1)c1cnn2c(C(F)F)cc(C3CC3)nc12,6.9% (inactive)
